This note sets out measurements from PubChem BioAssay (NCATS).

Each structure is given as a SMILES string. Records with an inconclusive call do not appear. Calls of active or inactive are those of the source. Unless noted, calls follow the shape of the dose curve; as a rule, active = well fitted curve in the direction sought with a large enough effect; inconclusive = small, poorly fitted or top-dose-only effect, or another doubt; inactive = no such curve, though single readings can be large; an effect the other way counts as inactive or inconclusive.

In assay [1] the target is Glutathione peroxidase 1 (Homo sapiens) (UniProt P07203). The assay can be described thus: Primary qHTS Assay for Inhibitors of Recombinant Selenoprotein Glutathione Peroxidase 1 (GPX1) (AID 1845191). Also: nearly all actives have a fitted effect of over 65% in size. A digest of the protocol:
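GR-coupled readout: NADPH consumption tracked by fluorescence, ex 340/em 450 nm, at t=0 and after 15 min at RT. Final mix 10 nM GPX1, 1 mM GSH, 0.5 mM CHP, 0.5 mM NADPH, 100 nM GR, 0.01% BSA, following 30 min enzyme–compound preincubation.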

Assay [2] addresses Phospholipid hydroperoxide glutathione peroxidase GPX4 (Homo sapiens) (UniProt P36969). Nature of the assay: Primary qHTS Assay for Inhibitors of Recombinant Selenoprotein Glutathione Peroxidase 4 (GPX4) (AID 1845192). Also: nearly all actives have a fitted effect of over 65% in size. Also: potency is read from the fitted curve at half-maximal effect. In short, it runs like this:
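Steps: GPX4 plus compound, 30 min RT; add GR/GSH/NADPH master mix; start with cumene hydroperoxide; read 340/450 nm fluorescence at 0 and 15 min. Finals were 200 nM GPX4, 1 mM GSH, 0.5 mM CHP, 0.5 mM NADPH, 100 nM GR.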

Assay [3] addresses Luciferin 4-monooxygenase (Photinus pyralis) (UniProt P08659). Nature of the assay: Primary firefly luciferase (FLuc) qHTS assay for identification of artifact compounds. (AID 1845220). Also: nearly all actives have a fitted effect of over 60% in size. In short, it runs like this:
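Enzymatic FLuc inhibition assay: compounds pre-exposed to luciferin/ATP (10 uM each) for 15 min, then purified P. pyralis enzyme at 10 nM added. Read-out: luminescence at 5 min.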

Assay [4] is described as follows: Primary fluorescence-based thiol-reactive (MSTI) qHTS assay for identification of artifact compounds. (AID 1845221).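 Also: series mostly up to about 54 µM; thiol-reactive compounds lower the probe fluorescence signal; nearly all actives have a fitted effect of over 65% in size.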 In short, it runs like this:
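One-hour, room-temperature, dark incubation of compound with 4 uM MSTI in PBS (pH 7.4, 2% DMSO) precedes a fluorescence read at 525 nm excitation, 598 nm emission; Hill-equation fitting yields concentration-response values.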

The test system of assay [5] is Nanoluciferase (engineered Oplophorus gracilirostris luciferase). The assay can be described thus: Primary Nanoluciferase (NLuc) qHTS assay for identification of artifact compounds. (AID 1845222).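 Also: NLuc secreted into diluted conditioned medium of S16 cells; series mostly up to about 54 µM; 0% = DMSO and -100% = no enzyme.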 A digest of the protocol:
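S16 cell supernatant NLuc, 1:55; cpds qHTS; 15 min RT dark; Nano-Glo substrate 1:100, 5 min; luminescence; Hill fit of % inhibition.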

Assay [6] in a line: Primary redox qHTS assay for identification of artifact compounds. (AID 1845223). In short, it runs like this:
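Redox-cycling detection via DTT (250 uM final) oxidation coupled to Amplex Red (25 uM)/HRP (250 mU/mL) in HBSS. 15 min preincubation plus 30 min after DTT, room temperature. Ex/Em 525/598 nm; 4-parameter Hill fit against DMSO and 10 uM DA3003.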

Assay [7] is described as follows: Quantitative High-Throughput drug screen in 47 multiple myeloma cell lines against the NCATS MIPE library collection: FR4_PLB cell viability assay (AID 1918924; also: nearly all actives have a fitted effect of over 35% in size; also: potency is read from the fitted curve at half-maximal effect). A digest of the protocol: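 Steps: seed 500 cells per well; pin-transfer MIPE 4.0 library; incubate 48 h at 37C, 5% CO2, humidified; add CellTiter-Glo, 5 min room temperature; read luminescence.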
The nature of assay [8]: Quantitative High-Throughput drug screen in 47 multiple myeloma cell lines against the NCATS MIPE library collection: Delta47_JCRB cell viability assay (AID 1918925; also: nearly all actives have a fitted effect of over 45% in size; also: potency is read from the fitted curve at half-maximal effect). A digest of the protocol:
(§1)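 qHTS of the MIPE 4.0 collection: 500 myeloma cells/well, 48 h drug exposure at 37C in 5% CO2, then CellTiter-Glo for 5 min at room temperature before luminescence reading.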

Assay [9] is described as follows: Quantitative High-Throughput drug screen in 47 multiple myeloma cell lines against the NCATS MIPE library collection: EJM_DSMZ cell viability assay (AID 1918926; also: nearly all actives have a fitted effect of over 30% in size; also: potency is read from the fitted curve at half-maximal effect). A digest of the protocol: as §1
A short description of assay [10]: Quantitative High-Throughput drug screen in 47 multiple myeloma cell lines against the NCATS MIPE library collection: AMO1_DSMZ cell viability assay (AID 1918927; also: nearly all actives have a fitted effect of over 30% in size; also: potency is read from the fitted curve at half-maximal effect). A digest of the protocol: as §1
Assay [11] in a line: Quantitative High-Throughput drug screen in 47 multiple myeloma cell lines against the NCATS MIPE library collection: ARP1_JJKsccF8 cell viability assay (AID 1918928; also: nearly all actives have a fitted effect of over 40% in size; also: potency is read from the fitted curve at half-maximal effect). A digest of the protocol:
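Viability screen: myeloma cells (500/well) incubated 48 h at 37 °C, humidified 5% CO2, with pinned library compounds; CellTiter-Glo added, luminescence read; DMSO wells set 100%, medium-only wells 0%.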

A short description of assay [12]: Quantitative High-Throughput drug screen in 47 multiple myeloma cell lines against the NCATS MIPE library collection: ARD_JJKsccE7 cell viability assay (AID 1918929; also: potency is read from the fitted curve at half-maximal effect;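 as to viability: 100% = DMSO-only wells and 0% = media-only wells without cells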). In short, it runs like this: as §1
Assay [13] concerns the target Phenylethanolamine N-methyltransferase (Homo sapiens) (UniProt P11086). Nature of the assay: Confirmatory Screen for Target Class Profiling of Small Molecule Inhibitors of Methyltransferases (AID 1745852). The settings on record: MTase-Glo luminescence, SAH detection, recombinant enzyme; measured here: PNMT max response; stronger effect = lower value.
Assay [14] in a line: NCATS anti-infectives library activity on HEK293 viability as a counter-qHTS vs the C. elegans viability qHTS (AID 1745854). Also: % is scaled to controls: 0 for no effect and ±100 for the full control effect. A digest of the protocol:
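CellTiter-Glo luminescence, read on a CCD imager, scored viability of HEK293 cells after 24 hr compound exposure at 37C. Library tested in several concentrations, 1:5 steps, up to 41.7 uM; digitonin served as control.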

Assay [15] is described as follows: NCATS anti-infectives library activity on the primary C. elegans qHTS viability assay (AID 1745855; calls by dose curve). A digest of the protocol: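 Titration-based screen in worms: eggs hatched overnight in M9, L1 larvae fed TOP10 capsules in S medium with compound, incubated 21 °C for 7 days; fluorescent objects gated by size and intensity at days 0, 3 and 7.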

Sequence of Glutathione peroxidase 1 (Homo sapiens) (P07203 whole entry, looked up): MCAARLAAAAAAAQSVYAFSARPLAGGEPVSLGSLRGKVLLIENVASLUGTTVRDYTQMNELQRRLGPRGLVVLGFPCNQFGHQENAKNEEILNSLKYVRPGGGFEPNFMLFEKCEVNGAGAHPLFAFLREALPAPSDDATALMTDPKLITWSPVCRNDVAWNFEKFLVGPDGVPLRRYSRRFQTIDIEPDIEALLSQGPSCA
Sequence of Phospholipid hydroperoxide glutathione peroxidase GPX4 (Homo sapiens) (P36969 whole entry, looked up): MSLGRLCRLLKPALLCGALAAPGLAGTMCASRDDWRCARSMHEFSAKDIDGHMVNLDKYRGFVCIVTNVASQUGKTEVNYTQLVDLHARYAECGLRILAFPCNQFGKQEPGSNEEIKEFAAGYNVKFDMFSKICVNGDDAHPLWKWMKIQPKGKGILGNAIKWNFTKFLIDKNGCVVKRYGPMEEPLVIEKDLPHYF
Sequence of Phenylethanolamine N-methyltransferase (Homo sapiens) (P11086 whole entry, looked up): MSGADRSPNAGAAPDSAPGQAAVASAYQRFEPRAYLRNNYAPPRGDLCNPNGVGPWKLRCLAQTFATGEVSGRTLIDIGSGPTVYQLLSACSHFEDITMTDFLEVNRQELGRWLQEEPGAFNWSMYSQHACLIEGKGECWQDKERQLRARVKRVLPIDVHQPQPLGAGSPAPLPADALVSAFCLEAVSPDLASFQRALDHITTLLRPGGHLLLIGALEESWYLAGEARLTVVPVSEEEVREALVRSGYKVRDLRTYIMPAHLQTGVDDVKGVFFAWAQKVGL

For the compound `C[C@H]1[C@@H](OC(=O)CCC(=O)O)O[C@@H]2O[C@@]3(C)CC[C@@H]4[C@H](C)CC[C@@H]1[C@@]24OO3`, the Potency result in assay [1], in assay [2], in [3], in assay [4] and in [6] was “inactive” in each case. In assay [5], the outcome is “inactive”. Besides, the Potency was 11800 nM (active) in assay [7]; 5260 nM (active) in [8]; 14800 nM (active) in [9]; 833 nM (active) in assay [10]; 2350 nM (active) in [11]; 1480 nM (active) in [12].
Consider `C[C@@H](Cc1cc2c(c(C(N)=O)c1)N(CCCO)CC2)NCCOc1ccccc1OCC(F)(F)F`, for which the Potency result in assay [1], in assay [2], in assay [3], in assay [4], in assay [6] and in assay [7] was “inactive” throughout. For the same compound, the Potency entry in [9], in assay [10] and in [11] was “inactive” each time. The outcome in assay [5] is “inactive”. The Potency in assay [8] was 11800 nM (active).
`c1cc(N[C@@H]2CCNC2)nc(-c2cnc3ccc(-c4cn[nH]c4)cn23)c1`: the activity in assay [13] is -12.3%. The Potency result in assay [1], in assay [3] and in [6] was “inactive” throughout. The Potency in assay [2] is 25500 nM (active); in [7] it was 11800 nM (active); in assay [8] it was 9350 nM (active); in [9], 13200 nM (active); in assay [12], 26400 nM (active). Also, the outcome in assay [5] is “inactive”.
On to `CN(C)c1ccc(C(=O)NCCCCCCC(=O)NO)cc1`, for which the Potency result in assay [14], in [15], in assay [1] and in assay [2] was “inactive” throughout. Further, the Potency in assay [8] is 590 nM (active); in assay [9], 1870 nM (active); in [10] it was 235 nM (active); in [11] it was 743 nM (active); in assay [12], 332 nM (active).
On to `C=Cc1c(C)c2cc3nc(cc4[nH]c(cc5nc(cc1[nH]2)C(C)=C5CCC(=O)O)c(CCC(=O)OC)c4C)[C@@]1(C)C3=CC=C(C(=O)OC)[C@H]1C(=O)OC`, for which the Potency entry in assay [14], in assay [1] and in [2] was “inactive” throughout. The Potency in assay [7] is 662 nM (active); in assay [8] it was 132 nM (active); in assay [9], 37.2 nM (active); in assay [10], 93.5 nM (active); in assay [11], 743 nM (active); in [12] it was 296 nM (active).
For the compound `CCOC(=O)C=C[C@H](C[C@@H]1CCNC1=O)NC(=O)[C@@H](CC(=O)[C@@H](NC(=O)c1cc(C)on1)C(C)C)Cc1ccc(F)cc1`, the Potency result in assay [14], in assay [1], in [2], in [7], in assay [8] and in assay [9] was “inactive” each time. In addition, the Potency entry in assay [11] and in assay [12] was “inactive” in each case.
With `O=C1c2cccc(O)c2C(=O)c2c(O)cc(CO)cc21`, the Potency entry in assay [14], in assay [2], in [7], in assay [8], in [9] and in assay [10] was “inactive” each time. In addition, the Potency entry in assay [12] was “inactive”.
For the compound `Cc1cnc(Nc2ccc(CN3CCOCC3)cc2)nc1Nc1cccc(S(=O)(=O)NC(C)(C)C)c1`, the activity in assay [13] is -4.34%. Moreover, the Potency result in assay [1], in assay [2], in assay [3], in assay [4] and in assay [6] was “inactive” throughout. For the same compound, the outcome in [5] is “inactive”. Further, the Potency was 2640 nM (active) in [7], 1870 nM (active) in assay [8], 5900 nM (active) in [9] and 3320 nM (active) in assay [11].
